Measured values taken from PubChem BioAssay AID1159580 (chemical genetic matrix, 2015).
Screen size: about 5,500 compounds; about 2,000 (36%) were called active. Not shown: some 18% with an inconclusive outcome. Cut-off read from the data, not from the text of the source: active = normalized growth mostly below about 0.91 (no sharp cut-off); inconclusive = no clear call, values can overlap the other calls; inactive = mostly above about 0.92. The list shows a part of the results.

Assay: chemical genetic growth profiling, strain panel (AID 1159580);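 note: tested at 20 µM; growth read once vehicle control cultures reached saturation at 30 °C; 1 = growth at the plate median or of vehicle wells; lower values mean less growth of the strain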
Settings: growth OD

Measured: normalized growth

Clc1ccc(Cl)cc1
inactive: S. cerevisiae deletion strains, locus YAL013W, strain DEP1, hits give low values 1.01 | S. cerevisiae deletion strains, locus YBR021W, strain FUR4, hits give low values 1.01 | S. cerevisiae deletion strains, locus YBR229C, strain ROT2, hits give low values 1.01 | S. cerevisiae deletion strains, locus YCL029C, strain bik1, hits give low values 0.994 | S. cerevisiae deletion strains, locus YDL035C, strain GPR1, hits give low values 1.02 | S. cerevisiae deletion strains, locus YDL074C, strain BRE1, hits give low values 1.04 | S. cerevisiae deletion strains, locus YDL101C, strain DUN1, hits give low values 1.02 | S. cerevisiae deletion strains, locus YDL134C, strain PPH21, hits give low values 1 | S. cerevisiae deletion strains, locus YDL185W, strain tfp1, hits give low values 0.968 | S. cerevisiae deletion strains, locus YDL192W, strain arf1, hits give low values 0.983 | S. cerevisiae deletion strains, locus YDR101C, strain arx1, hits give low values 0.986 | S. cerevisiae deletion strains, locus YDR150W, strain NUM1, hits give low values 1 | S. cerevisiae deletion strains, locus YDR162C, strain NBP2, hits give low values 1.01 | S. cerevisiae deletion strains, locus YDR318W, strain mcm21, hits give low values 0.99 | S. cerevisiae deletion strains, locus YDR388W, hits give low values 0.988 | S. cerevisiae deletion strains, locus YDR502C, strain sam2, hits give low values 0.993 | S. cerevisiae deletion strains, locus YEL061C, strain CIN8, hits give low values 1 | S. cerevisiae deletion strains, locus YER110C, hits give low values 0.979 | S. cerevisiae deletion strains, locus YER155C, strain BEM2, hits give low values 1.01 | S. cerevisiae deletion strains, locus YER167W, strain BCK2, hits give low values 1.01 | S. cerevisiae deletion strains, locus YGL078C, strain dbp3, hits give low values 0.974 | S. cerevisiae deletion strains, locus YGL086W, strain mad1, hits give low values 1 | S. cerevisiae deletion strains, locus YGL248W, strain PDE1, hits give low values 1.01 | S. cerevisiae deletion strains, locus YGR078C, strain PAC10, hits give low values 1.02 | S. cerevisiae deletion strains, locus YGR135W, strain pre9, hits give low values 0.99 | S. cerevisiae deletion strains, locus YGR229C, strain SMI1, hits give low values 1.02 | S. cerevisiae deletion strains, locus YGR252W, strain gcn5, hits give low values 0.964 | S. cerevisiae deletion strains, locus YHR030C, strain SLT2, hits give low values 1.01 | S. cerevisiae deletion strains, locus YHR079C, strain IRE1 (second series), hits give low values 0.989 | S. cerevisiae deletion strains, locus YHR094C, strain hxt1, hits give low values 0.987 | S. cerevisiae deletion strains, locus YHR129C, strain ARP1, hits give low values 1.01 | S. cerevisiae deletion strains, locus YHR200W, strain rpn10, hits give low values 0.988 | S. cerevisiae deletion strains, locus YIL066C, strain RNR3, hits give low values 1.02 | S. cerevisiae deletion strains, locus YIL073C, strain SPO22, hits give low values 1.01 | S. cerevisiae deletion strains, locus YIL125W, strain kgd1, hits give low values 0.972 | S. cerevisiae deletion strains, locus YIR030C, strain dcg1, hits give low values 0.987 | S. cerevisiae deletion strains, locus YJL095W, strain BCK1, hits give low values 1.02 | S. cerevisiae deletion strains, locus YJL134W, strain LCB3, hits give low values 1.01 | S. cerevisiae deletion strains, locus YJL168C, strain set2, hits give low values 0.983 | S. cerevisiae deletion strains, locus YJL187C, strain SWE1 (second series), hits give low values 1.01 | S. cerevisiae deletion strains, locus YJR043C, strain POL32, hits give low values 1 | S. cerevisiae deletion strains, locus YJR075W, strain HOC1, hits give low values 1.01 | S. cerevisiae deletion strains, locus YKL009W, strain mrt4, hits give low values 1 | S. cerevisiae deletion strains, locus YKL068W, hits give low values 0.984 | S. cerevisiae deletion strains, locus YKL085W, strain MDH1 (second series), hits give low values 0.982 | S. cerevisiae deletion strains, locus YKL085W, strain MDH1, hits give low values 0.982 | S. cerevisiae deletion strains, locus YKL190W, strain CNB1, hits give low values 1.02 | S. cerevisiae deletion strains, locus YKR001C, strain vps1, hits give low values 0.989 | S. cerevisiae deletion strains, locus YLR039C, strain RIC1, hits give low values 1.04 | S. cerevisiae deletion strains, locus YLR058C, strain SHM2, hits give low values 1.01 | S. cerevisiae deletion strains, locus YLR102C, strain apc9, hits give low values 0.993 | S. cerevisiae deletion strains, locus YLR262C, strain YPT6, hits give low values 1.04 | S. cerevisiae deletion strains, locus YLR268W, strain sec22, hits give low values 0.999 | S. cerevisiae deletion strains, locus YLR330W, strain CHS5, hits give low values 1 | S. cerevisiae deletion strains, locus YLR342W, strain FKS1 (second series), hits give low values 0.997 | S. cerevisiae deletion strains, locus YLR371W, strain rom2, hits give low values 0.981 | S. cerevisiae deletion strains, locus YLR418C, strain cdc73, hits give low values 0.974 | S. cerevisiae deletion strains, locus YML016C, strain PPZ1, hits give low values 1.01 | S. cerevisiae deletion strains, locus YML032C, strain rad52, hits give low values 0.986 | S. cerevisiae deletion strains, locus YML124C, strain tub3, hits give low values 0.987 | S. cerevisiae deletion strains, locus YMR078C, strain ctf18, hits give low values 0.99 | S. cerevisiae deletion strains, locus YMR223W, strain ubp8, hits give low values 0.984 | S. cerevisiae deletion strains, locus YMR263W, strain SAP30, hits give low values 1.01 | S. cerevisiae deletion strains, locus YMR307W, strain GAS1, hits give low values 1.03 | S. cerevisiae deletion strains, locus YNL067W, strain RPL9B, hits give low values 1.02 | S. cerevisiae deletion strains, locus YNL128W, strain TEP1, hits give low values 1.02 | S. cerevisiae deletion strains, locus YNL153C, strain GIM3, hits give low values 1.01 | S. cerevisiae deletion strains, locus YNL233W, strain BNI4, hits give low values 1.02 | S. cerevisiae deletion strains, locus YNL250W, strain rad50, hits give low values 0.963 | S. cerevisiae deletion strains, locus YNL271C, strain bni1, hits give low values 0.98 | S. cerevisiae deletion strains, locus YNL298W, strain CLA4, hits give low values 0.98 | S. cerevisiae deletion strains, locus YNL307C, strain MCK1, hits give low values 0.991 | S. cerevisiae deletion strains, locus YNL322C, strain KRE1, hits give low values 1.01 | S. cerevisiae deletion strains, locus YNR052C, strain pop2, hits give low values 0.981 | S. cerevisiae deletion strains, locus YOL006C, strain TOP1, hits give low values 1.05 | S. cerevisiae deletion strains, locus YOL012C, strain htz1 0.71 | S. cerevisiae deletion strains, locus YOL147C, strain pex11, hits give low values 0.992 | S. cerevisiae deletion strains, locus YOR061W, strain CKA2, hits give low values 1.01 | S. cerevisiae deletion strains, locus YOR069W, strain VPS5, hits give low values 1.01 | S. cerevisiae deletion strains, locus YOR136W, strain idh2, hits give low values 0.985 | S. cerevisiae deletion strains, locus YOR144C, strain elg1, hits give low values 0.994 | S. cerevisiae deletion strains, locus YOR184W, strain ser1, hits give low values 0.997 | S. cerevisiae deletion strains, locus YOR316C, strain cot1, hits give low values 0.989 | S. cerevisiae deletion strains, locus YPL055C, strain LGE1, hits give low values 1.02 | S. cerevisiae deletion strains, locus YPL241C, strain CIN2, hits give low values 1.01 | S. cerevisiae deletion strains, locus YPR119W, strain clb2, hits give low values 0.988 | S. cerevisiae deletion strains, locus YPR141C, strain kar3, hits give low values 0.975 | S. cerevisiae deletion strains, locus YPR163C, strain tif3, hits give low values 0.991 | S. cerevisiae deletion strains, locus YPR167C, strain met16, hits give low values 0.985 | S. cerevisiae deletion strains, strain wtn01, hits give low values 0.987 | S. cerevisiae strains, strain wild type, hits give low values 1.01
